Values without a mark were called inactive. Active and inactive are the calls of the source. No stated cut-off is given here; in the data, active means inhibition above about 28%; inactive means the rest.
Experiment: StAR promoter reporter inhibitors, counter-screen for LRH-1 inverse agonist project, cell-based, luminescence, high throughput (AID 651611)
Settings: StAR promoter luciferase reporter counterscreen, at 3.6 µM, stronger effect = higher value

| Structure (SMILES) | inhibition |
| --- | --- |
| COC(=O)CNC(=O)c1nn(-c2cccc(OC)c2)c(=O)c2ccccc12 | 25% |
| CCc1cc(=O)oc2c(C)c(OCC(=O)NCCN3CCOCC3)ccc12 | -3.34% |
| Cc1onc(-c2ccccc2)c1C(=O)O/N=C(\N)c1ccc([N+](=O)[O-])o1 | 11.5% |
| Cc1ccc(SCC(=O)Nc2ccc(N3CCOCC3)cc2)c(C)c1 | 16.4% |
| Cc1nn(Cc2ccc(Cl)cc2)c(C)c1NC(=O)c1noc2c1CCCCC2 | 21% |
| CCOc1ccc(NC(=O)CSc2nc3c(c(=O)n2-c2ccccc2OC)SCC3)cc1 | 8.34% |
| C/C(=N\NC(N)=S)c1ccncc1 | 6.9% |
| CCN(CC)c1nc(C)c(C(C)=O)cc1C#N | 1.34% |
| Cn1c(=O)oc2cc(NC(=O)CCl)ccc21 | 51.8% (active) |
| COc1ccc(OC)c(C2C3=C(COC3=O)Nc3cc4c(cc32)OCO4)c1 (stereo unspecified) | 57.4% (active) |
| CCOCC(=O)Nc1cccc(C(=O)OCC)c1 | -6.06% |
| C=CCNc1nc2c(c(=O)n(C)c(=O)n2C)n1CCCCCC | 28.9% (active) |
| O=C(c1c(F)c(F)c(F)c(F)c1F)N1CCN(c2cccc(C(F)(F)F)c2)CC1 | 7.83% |
| COc1cc(CCNc2ccc3nnc(-c4ccccc4)n3n2)cc(OC)c1OC | 50.7% (active) |
| O=C1CCN(CCCN2CCC(=O)N(Cc3ccccc3)C2=S)C(=S)N1Cc1ccccc1 | -8.81% |
| CCC(C)Nc1nc(-c2cccc(OC)c2O)nc2ccccc12 (stereo unspecified) | 30.8% (active) |
